Records with an inconclusive call do not appear. A number with no mark means an inactive call. The source made the active and inactive calls. The call rests on the fitted dose curve; in most records, active means well fitted cell-killing curve with a large enough effect; inconclusive means small, poorly fitted or top-dose-only effect, or effect the other way; inactive means no such curve, though single readings can be large or run the other way.
Experiment: qHTS of pediatric cancer cell lines to identify multiple opportunities for drug repurposing: Confirmatory screen for SJ-GBM2 cells (AID 1347116);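 further: 48 hour compound exposure; nearly all actives have a fitted effect of over 60% in size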
Settings: SJ-GBM2 glioblastoma cells, viability; series mostly up to 45.9 µM; activity change, negative = cytotoxic: at the top concentration
From the text: Drug repurposing or repositioning has been offered as a strategy for drug development in oncology programs. This approach has special potential for childhood cancers and other rare or orphan diseases, where the expected return on new drug development has been a disincentive to pharmaceuticals.
In this project we exploit the poly-pharmacology of drugs to discover new indications via phenotypic screening of a panel of 19 well-characterized cell lines derived from solid tumors seen in children and adolescents. The goal is to identify approved drugs with previously unrecognized anticancer properties that has the potential to reveal new mechanisms and biological processes involved in carcinogenesis or drug resistance. We employed a titration-based paradigm (quantitative high-throughput screening or qHTS), where all compounds were tested at multiple concentrations for their effect on cell viability. Concentration-response curves (CRCs) were derived directly from the primary screen, and both potency and efficacy values were used to identify compounds with robust bioactivity profiles. We screened the NIH Chemical Genomics Center (NCGC) Pharmaceutical Collection (NPC) and Mechanism Interrogation Plate (MIPE) small molecule collections of approved and investigational compounds against these cell lines; and measured metabolically active cells after 48 hours of compound treatment as a proxy for cell viability.
Assay Submitter: Nathalia J. Martinez, National Center for Advancing Translational Sciences, National Institutes of Health, Rockville, MD, USA; email: natalia.martinez@nih.gov
[1] Shen, M et al. Quantitative high-throughput phenotypic screening of pediatric cancer cell lines identifies multiple opportunities for drug repurposing. Oncotarget 2017 Dec 19;9(4):4758-4772. PMID 29435139.
The cells were obtained from University of North Carolina (UNC), Pediatric Preclinical Testing Program (PPT), and Coriell Institute (CI).
qHTS cell viability assay:
Cells were assayed in growth media at a density of 500-1,000 cells/well. Five microliters of cells were dispensed into 1,536-well, white, solid-bottom, TC-treated plates (Greiner Bio One) using a multidrop dispenser and incubated at 37 degrees C, 5% CO2, under a humidified atmosphere for 5 hours. Twenty-three nanoliters of compounds and controls (neutral control DMSO or positive control bortezomib at final concentration of 2.3 µM) were subsequently transferred by Kalypsys pintool. For primary screens, the MIPE collection was tested at 11-point dilutions (final concentrations range from 0.78 nM to 46 µM) and the NPC collection at 8-point dilutions (final concentrations range from 0.59 nM to 46 µM). Compounds tested in follow-up screens were assayed at 11-point dilutions. Cells were incubated for 48 hours, followed by addition of 3 uL of CellTiter-Glo (Promega). After a 15 min incubation at room temperature, samples were analyzed for luminescence intensity using a ViewLux High-throughput CCD imager equipped with clear filters.
Potency means the concentration at half of the fitted maximal effect.

Row | SMILES | Potency | activity change, negative = cytotoxic [%] | outcome
1 | CCCC1OC2C[C@@H]3[C@H]4CCC5=CC(=O)C=C[C@]5(C)[C@H]4C(O)C[C@]3(C)[C@]2(C(=O)CO)O1 (stereo partly specified) | 1.47 µM (active) | – | –
2 | CCC(=O)OCC(=O)[C@@]1(OC(=O)CC)[C@@H](C)C[C@@H]2[C@H]3CCC4=CC(=O)C=C[C@]4(C)[C@@]3(F)[C@@H](O)C[C@@]21C | – | -11.3 | –
3 | CC(C)CN(C[C@H](O)[C@H](Cc1ccccc1)NC(=O)O[C@H]1CCOC1)S(=O)(=O)c1ccc(N)cc1 | – | – | inactive
4 | CC(C)(C)c1[nH]cnc1C=c1[nH]c(=O)c(=Cc2ccccc2)[nH]c1=O | – | – | inactive [at 0.556 µM]
5 | CC1C(=O)OC2C(O)C34C5CC(C(C)(C)C)C36C(OC(=O)C6O)OC4(C(=O)O5)C12O (stereo unspecified) | – | 0.392 | –
6 | CC1(C)OC2CC3C4CC(F)C5=CC(=O)C=CC5(C)C4C(O)CC3(C)[C@]2(C(=O)CO)O1 (stereo partly specified) | – | – | inactive
7 | Nc1ccc(-c2ccc3ncc4ccc(=O)n(-c5cccc(C(F)(F)F)c5)c4c3c2)cn1 | 0.233 µM (active) | – | –
8 | Cc1ccc2c(c1)C(=O)[C@]1(O)CCN(c3ccccc3)C1=N2 | – | -13.8 | –
9 | COC1CCC(C(=O)c2ccc3nc4c(cc3c2)CCCO4)CC1 (stereo unspecified) | – | 18.2 | –
10 | CCCCn1c(=O)n(Cc2ccccc2F)c(=O)c2[nH]c(Cc3ccc(NC(C)=O)cc3)nc21 | 11.7 µM (active) | – | –
11 | CO[C@H]1/C=C\O[C@@]2(C)Oc3c(C)c(O)c4c(O)c(c5c(nc6cc(C)ccn65)c4c3C2=O)NC(=O)C(C)=CC=C[C@H](C)[C@H](O)[C@@H](C)[C@@H](O)[C@@H](C)[C@H](OC(C)=O)[C@H]1C | – | 1.83 | –
12 | Cc1c(C(=O)Nc2ccc(N3C[C@@H](C)O[C@@H](C)C3)nc2)cccc1-c1ccc(OC(F)(F)F)cc1 | – | -14.3 | –
13 | FC(F)(F)c1ccc(C=Cc2nc(COc3ccc(CCCCn4ccnn4)cc3)co2)cc1 | – | -18.8 | –
14 | CCC[C@H](N[C@@H](C)C(=O)N1[C@@H]2CCCC[C@H]2C[C@H]1C(=O)O)C(=O)OCC | – | 8.79 | –
15 | CN[C@@H]1CN(c2ccc3c(=O)c(C(=O)O)cn(-c4nccs4)c3n2)C[C@@H]1OC | 10.2 µM (active) | – | –
16 | CC(C)C[C@H](NC(=O)c1cc2ccccc2s1)C(=O)N1CCN(C(=O)[C@H](CO)NS(=O)(=O)c2ccc(Cl)cc2Cl)CC1 | – | -22.5 | –

Row | SMILES | Potency | activity change, negative = cytotoxic [%] | outcome
17 | COc1cc([C@@H]2c3cc4c(cc3[C@@H](O[C@@H]3O[C@@H]5CO[C@@H](C)O[C@@H]5[C@H](O)[C@@H]3O)[C@H]3COC(=O)[C@H]23)OCO4)cc(OC)c1O | 9.27 µM (active) | – | –
18 | COc1cc2c(cc1Cc1cccc(Cl)c1F)c(=O)c(C(=O)O)cn2[C@H](CO)C(C)C | – | -17.5 | –
19 | Cc1nn(Cc2ccccc2Cl)c(C)c1CN(C)CC(O)COc1ccc(Cl)cc1 (stereo unspecified) | – | -16.1 | –
20 | C=CC(=O)Nc1cccc(Sc2nc(Nc3ccc(N4CCN(C)CC4)cc3)ncc2Cl)c1 | 14.7 µM (active) | – | –
21 | O=C1Nc2ccc(I)cc2C1=Cc1cc(Br)c(O)c(Br)c1 | – | – | inactive
22 | C[C@@H]1O[C@@H](O[C@H]2CC[C@@]3(C)[C@H](CC[C@@H]4[C@H]3C[C@@H](O)[C@]3(C)[C@@H](C5=CC(=O)OC5)CC[C@]43O)C2)C[C@H](O)[C@@H]1O[C@H]1C[C@H](O)[C@H](O[C@H]2C[C@H](O)[C@@H](O)[C@@H](C)O2)[C@H](C)O1 (stereo in doubt) | 0.302 µM (active) | – | –
23 | O=C(c1ccc(F)c(F)c1Nc1ccc(I)cc1F)N1CC(O)([C@H]2CCCCN2)C1 | – | -27 | –
24 | COc1cc2ncnc(Nc3cc(Br)c(O)c(Br)c3)c2cc1OC | – | 33 | –
25 | CCN(CCO)CCCOc1ccc2c(Nc3cc(CC(=O)Nc4cccc(F)c4)[nH]n3)ncnc2c1 | – | -10.1 | –
26 | CC(C)n1c(C=C[C@H](O)C[C@H](O)CC(=O)O)c(-c2ccc(F)cc2)c2ccccc21 | 13.1 µM (active) | – | –
27 | CO[C@H]1/C=C\O[C@@]2(C)Oc3c(C)c(O)c4c(O)c(c(C=NN5CCN(C6CCCC6)CC5)c(O)c4c3C2=O)NC(=O)C(C)=CC=C[C@H](C)[C@H](O)[C@@H](C)[C@@H](O)[C@@H](C)[C@H](OC(C)=O)[C@H]1C | – | – | inactive
28 | COC(=O)[C@H](c1ccccc1Cl)N1CCc2sccc2C1 | – | – | inactive
29 | CCNC(=O)c1noc(-c2cc(C(C)C)c(O)cc2O)c1-c1ccc(CN2CCOCC2)cc1 | 0.208 µM (active) | – | –
30 | Cc1cc(CS(=O)(=O)c2ccccc2)cc(OCc2ccc(CN3CCC[C@H]3CO)cc2)c1 | – | -6.61 | –
31 | COc1ccc(-c2ccc3ncc4c(c3c2)n(-c2ccc(N3CCNCC3)c(C(F)(F)F)c2)c(=O)n4C)cn1 | 0.465 µM (active) | – | –

Source: PubChem BioAssay (NCATS)
